Results filed as inconclusive are left out. Calls of active or inactive are those of the source. Rule for the calls: active = hit-call score of the fitted dose curve at least 0.9, where 1 is the maximum; inconclusive = response in the unintended direction; inactive = score below 0.9.

The experiment can be described thus: Tanguay_ZF_120hpf_YSE_legacy: (Legacy) Oregon State University Tanguay Lab 120 Hour Post-fertilization zebrafish Assay for Yolk Sac Edema (AID 2283634).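 For AC50: actives raise the incidence of yolk sac edema above the DMSO baseline.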 How it is done: Tanguay_ZF_120hpf_legacy is a whole embryo, multiplexed endpoint assay using zebrafish larvae exposed for 120 hours post fertilization on a 96-well plate.Tanguay_ZF_120hpf_YSE_legacy is one of one assay component(s) measured or calculated from the Tanguay_ZF_120hpf_legacy assay. It is designed to make measurements of zebrafish development as detected with brightfield microscopy of developing zebrafish embryos.Data from the assay component Tanguay_ZF_120hpf_YSE_legacy was analyzed into 1 assay endpoints. This assay endpoint, Tanguay_ZF_120hpf_YSE_legacy, was analyzed in the positive analysis fitting direction relative to DMSO as the negative control and baseline of activity. Using a type of morphology reporter, gain-of-signal activity can be used to understand changes in developmentals as they relate to the whole embryo. To generalize the intended target to other relatable targets, this assay endpoint is annotated to the zebrafish development intended target family, where the subfamily is extra-embryonic membrane development.
Zebrafish husbandry: Tropical 5D wild-type adult zebrafish were housed in at an approximate density of 1000 per 100 gallon tank at the Sinnhuber Aquatic Research Laboratory, Oregon State University, Corvallis, OR. Each tank was kept at standard laboratory conditions of 28C on a 14-h light/10-h dark photoperiod in fish water consisting of reverse osmosis water supplemented with a commercially available salt (Instant Ocean). Spawning funnels were placed into the tanks the night prior, and embryos were collected and staged. To increase bioavailability, the chorion was enzymatically removed using pronase (63.6mg/ml, >/= 3.5U/mg, Sigma-Aldrich: P5147) at 4 hours post fertilization (hpf) using a custom automated dechorionator.Chemical exposures: Six hpf dechorionated embryos were placed 1 embryo per well in a 96-well plate prefilled with 90 ul of EM using automated embryo placement systems (AEPS). Ten microliters of each row of dilution plate 2 was added to 2 exposure plates. The final DMSO concentration used was 0.64% (vol/vol). Thirty-two embryos were also exposed to 5uM trimethyltin chloride (positive control). Plates were sealed to prevent evaporation and foil covered to reduce light exposure and kept in a 28C incubator. Embryos were statically exposed until 120 hpf. At 24 hpf, embryos were assessed for photomotor response using a custom photomotor response analysis tool (PRAT) and for developmental toxicity endpoints (MO24: mortality at 24 hpf, DP: developmental progression, SM: spontaneous movement, and NC: notochord distortion). At 120 hpf, locomotor activity was measured using Viewpoint Zebralab and assessed for 18 endpoints. Zebrafish acquisition and analysis program (ZAAP), a custom program designed to inventory, acquire, and manage zebrafish data, was used to collect developmental endpoints as either present or absent (i.e., binary responses were recorded). If mortality occurred for an embryo (at either 24 or 120 hpf), the non-mortality endpoints were not measured.
Consider `NC(=O)c1nc(-c2cccc(-c3cc(F)ccc3OCC(F)(F)C(F)(F)F)c2)n[nH]1`, for which the AC50 (in general, the concentration giving half of the maximal activity seen) is 26.8 µM (active). `CCOC(=O)O[C@H](C)OC(=O)c1ccc2c(c1)cc(C(=O)NC1CCN(C(C)C)CC1)n2Cc1cc(-c2ccc(Cl)s2)on1`: the outcome was inactive.

Turning to `C[C@]12CC[C@@H]3c4ccc(O)cc4CC[C@H]3[C@@H]1CCC2=O`, the compound was classed as inactive. For `CN1C(=O)CC[C@H]1c1cccnc1`, the compound was classed as inactive. On to `CCCCOC(=O)c1ccc(O)cc1`, for which the AC50 is 51.7 µM (active).

`O=C(O)Cc1cc(I)c(Oc2ccc(O)c(I)c2)c(I)c1`: the call was inactive. Consider `CCCCCCCCOc1ccc(C(=O)c2ccccc2)c(O)c1`, for which the result was inactive. Take `O=C(Nc1ccc(Cl)cc1)Nc1ccc(Cl)c(Cl)c1`: the result was inactive. Same read-out and setting: the entry for `CN(C[C@@H](CC[N+]12CCC(C3CCCCC3)(CC1)CC2)c1ccc(Cl)c(Cl)c1)C(=O)c1cc(C(F)(F)F)cc(C(F)(F)F)c1` is “inactive”; for `Cc1ncc(CO)c(CO)c1O` it is “inactive”; for `Cc1cccc2ccccc12` it is “inactive”. In the case of `O=c1ccc2ccccc2o1`, the compound was called inactive. For `Cc1cc(F)ccc1-c1cc(N2CC[C@@H](O)[C@H]2CO)ncc1N(C)C(=O)C(C)(C)c1cc(C(F)(F)F)cc(C(F)(F)F)c1`, the outcome was inactive. On the same count and under the same terms, the entry for `CC/C(=C(/CC)c1ccc(O)cc1)c1ccc(O)cc1` is “inactive”. In the case of `CC[C@@H]1C[C@H](N(Cc2cc(C(F)(F)F)cc(C(F)(F)F)c2)C(C)=O)c2cc(C(F)(F)F)ccc2N1C(=O)OC(C)C`, the outcome was inactive. For `Oc1ccc2ccccc2c1`, the AC50 was 36.9 µM (active). For the compound `Oc1ccccc1`, the call was inactive. As to `CCCCOC(=O)CC(CC(=O)OCCCC)(OC(C)=O)C(=O)OCCCC`, the compound was called inactive. As for `CCCCCCCCCC(=O)O`, the call was inactive. For the compound `CCCCCCCCCCCC[N+](C)(C)C`, the compound was classed as inactive. On the same count and under the same terms, the value for `CC1(C)NC(=O)N(c2ccc([N+](=O)[O-])c(C(F)(F)F)c2)C1=O` was “inactive”; that for `O=c1[nH]sc2ccccc12` was “inactive”. Regarding `COc1cccc([C@H](O)C2CCN(CCc3ccc(F)cc3)CC2)c1OC`, the concentration at half-maximal activity (AC50) was 44.9 µM (active).

With `CC(C)(O)c1ccc(CNC(=O)c2cccnc2Oc2ccc3nonc3c2)cc1`, the result was inactive.

`NCc1cccc(C2CCN(C(=O)c3ccc(C#Cc4ccccc4F)o3)CC2)c1`: the outcome was inactive. As to `Clc1ccccc1C(c1ccccc1)(c1ccccc1)n1ccnc1`, the half-maximal activity concentration (AC50) is 14.6 µM (active). For the compound `CN(C)C(=O)C1(N2CCCCC2)CCN(CC[C@@]2(c3ccc(Cl)c(Cl)c3)CN(C(=O)c3ccccc3)CCO2)CC1`, the compound was called inactive.

Turning to `O=C(OCCCCCCOC(=O)c1ccccc1)c1ccccc1`, the call was inactive.

Turning to `O=CCCCC=O`, the call was inactive. On to `CCN(CC)C(=O)c1cc(S(=O)(=O)Cc2ccccc2)c(N2CCC(c3ccccc3)CC2)cc1N(CC)CCN(C)C`, for which the compound was called inactive. `Cc1ccc2oc(CN(Cc3ccccc3)C(=O)Nc3c(F)cc(F)cc3F)c(-c3ccc(Cl)cc3)c2c1`: the result was inactive.

For the compound `CCCCCc1ccc(N)cc1`, the result was inactive. Still for that read-out and setting: the entry for `Cc1cn([C@H]2C[C@H](N=[N+]=[N-])[C@@H](CO)O2)c(=O)[nH]c1=O` is “inactive”; for `CC(C)(c1cc(Br)c(O)c(Br)c1)c1cc(Br)c(O)c(Br)c1` it is “inactive”. Regarding `CN1C(=O)N(c2ccccc2Br)Cc2cnc(Nc3ccc4c(c3)OCC(CO)O4)nc21` (stereo not given), the concentration at half-maximal activity (AC50) is 3.4 µM (active). With `Cc1cc2c(cc1C(F)(F)F)N(C(=O)Nc1ccc(Oc3cccnc3C)nc1)CC2`, the result was inactive. Consider `CC1=CC(=O)/C(=C(/C)O)C(=O)O1`, for which the compound was called inactive. On to `OC12N=C(c3ccccc3)SC1Cc1cc(Cl)ccc12` (stereo not given), for which the AC50 was 47.3 µM (active). Turning to `OCCO`, the compound was called inactive. In the case of `CCCCCCCCN(C)CCCCCCCC`, the call was inactive.

Values taken from PubChem BioAssay (EPA / NIEHS).
